The values that follow come from PubChem BioAssay (NCI).

Common to all, as to assay: NCI-60 one-dose screen, 48 h (100 = growth as untreated, 0 = no growth, -100 = all killed)
Conditions in all cases: 10 µM unless noted

Assay [1] deals with RPMI-8226 leukemia.
For assay [2], the system named is OVCAR-8 ovarian.
The subject of assay [3] is OVCAR-5 ovarian.
Assay [4] has as its system OVCAR-4 ovarian.
The test system of assay [5] is IGROV1 ovarian.
Assay [6] deals with OVCAR-3 ovarian.
Assay [7] concerns HS 578T breast.
Assay [8] concerns NCI/ADR-RES ovarian.
The subject of assay [9] is T-47D breast.
The test system of assay [10] is MDA-MB-435 melanoma.
Assay [11] relates to SW-620 colon.
For assay [12], the system named is MCF7 breast.
Assay [13] relates to HCT-116 colon.
Assay [14] concerns HCC-2998 colon.
The test system of assay [15] is KM12 colon.
The test system of assay [16] is SK-OV-3 ovarian.
Assay [17] concerns BT-549 breast.

The panel holds about 83,000 compounds, 20% with a hit somewhere; the sample as a whole holds those more often.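 In brief: 96-well plates, 48 h treatment, single concentration, percent growth endpoint.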 Unmarked numbers belong to inactive results. Calls of active or inactive are those of the source. How the source made its calls: active means growth percent below 10; inactive means the rest.

`CC(CN)[C@@H]1CC[C@]2(CO)CC[C@]3(C)[C@H](CC[C@@H]4[C@@]5(C)CCC(N)C(C)(C)[C@@H]5CC[C@]43C)[C@@H]12` (some centres undefined): the growth in assay [1] was -38.2% (active); in [2] it was -78.4% (active); in assay [3], -51.4% (active); in assay [4], -38.9% (active); in assay [5], 62.2%; in [6], -84.2% (active). Moreover, the growth in assay [7] is 4.39% (active); in assay [8], 53.6%; in assay [9], 6% (active); in [10] it was -29.2% (active); in assay [11], -75.7% (active); in assay [12] it was -71.2% (active). For the same molecule, the growth was -81.2% (active) in assay [13], -77.5% (active) in assay [14] and -73.5% (active) in assay [15].
For `COc1ccc(C2C(C#N)=C(N)Oc3c2sc2c(Br)cccc32)cc1` (centres undefined), the growth was 12.5% in assay [1]; 35.1% in [2]; 50.5% in assay [3]; 64.4% in [4]; 42.7% in assay [5]; 10.6% in assay [6]. For the same molecule, the growth in assay [7] is 41.8%; in assay [8], 6.27% (active); in assay [9], 27.2%; in assay [10] it was -18.1% (active); in [11], 32%; in assay [12], 13.1%. In addition, the values for the growth in [13], in [14] and in assay [15] were 22.4%, 56.8% and 27.5%, respectively.
As for `COc1ccc(-c2cc(C(=O)N3N=C(c4ccc(N)cc4)CC3c3ccccc3)c3ccccc3n2)cc1` (centres undefined), the growth in assay [1] was 23.5%; in assay [2], 47.5%; in [3] it was 64.7%; in assay [4] it was 65%; in [16] it was 34.9%; in [5], 49.5%. Besides, the growth in assay [7] is 36.8%; in [8], 34.4%; in assay [9] it was 38.2%; in assay [17], 41.3%; in [10], -20% (active); in [11], 23.4%. Also, the growth in [12] was 24.1%; in assay [13], 17.8%; in assay [14] it was 59.9%; in [15] it was 25.1%.
With `CCn1cc(C(=O)N/N=C/c2ccc(Br)cc2)c(=O)c2cc(F)c(N3CCNC(C)C3)c(F)c21` (centres undefined), the growth in assay [1] is -14.8% (active); in assay [2], 57.8%; in assay [3], 94%; in assay [4], 81.7%; in assay [16], 109%; in assay [5], 71.3%. The growth is 52.9% in assay [6]; 73% in [7]; 83.3% in [8]; 64.1% in assay [9]; 91.7% in assay [17]; 16.7% in assay [10]. Also, the growth is -74.1% (active) in assay [11]; -77.3% (active) in [12]; 67.7% in assay [13]; 25.9% in assay [14]; 47.9% in assay [15].
On to `C[C@H]1[C@H](C)CC[C@]2(C(=O)O)CC[C@]3(C)C(=CC[C@@H]4[C@@]5(C)C[C@@H](Cc6cn([C@@H]7O[C@H](CO)[C@@H](O)[C@H](O)[C@H]7O)nn6)[C@H](O)C(C)(C)[C@@H]5CC[C@]43C)[C@H]12`, for which the growth was 98.3% in assay [1]; 97.8% in [2]; 97.2% in assay [3]; 91.7% in [4]; 88.5% in [16]; 107% in assay [5]. Further, the growth was 107% in assay [6]; 103% in [7]; 106% in assay [8]; 93.5% in [9]; 102% in assay [17]; 101% in [10]. Further, the growth in assay [11] was 97.6%; in [12], 92.7%; in assay [13], 92%; in assay [14], 107%; in assay [15], 108%.
Consider `O=C(Nc1nc(C(=O)N2CCN(C(c3ccccc3)c3ccccc3)CC2)cs1)c1ccc(NC2CCCCC2)c([N+](=O)[O-])c1`, for which the growth in [1] is 64.2%; in assay [2], 80.4%; in assay [3], 89.2%; in assay [4], 68.9%; in assay [16], 89.8%; in [5], 79.6%. The growth in assay [6] was 92.2%; in [7], 90.2%; in [8], 77%; in [9], 60%; in assay [17], 82.5%; in [10], 91%. In addition, the growth in [11] is 91.4%; in assay [12], 81.3%; in assay [13], 82.6%; in assay [14], 72.7%; in [15], 91.4%.
For the molecule `O=C(O)C1CN(c2cccc(Cl)c2)N(c2cccc(Cl)c2)C1=O` (centres undefined), the growth was 107% in [1]; 93.2% in [2]; 75.3% in assay [3]; 96% in [4]; 88.9% in assay [16]; 89.8% in [5]. Further, the growth in assay [6] is 87.1%; in [7] it was 91%; in [8], 93.9%; in [9], 88.9%; in assay [17] it was 101%; in assay [10] it was 94.2%. The growth was 97.8% in assay [11]; 91.8% in assay [12]; 97.4% in assay [13]; 103% in [14]; 81.3% in [15].
Take `S=c1[nH]c2cc(Cl)ccc2o1`: the growth in [1] is 81.5%; in [2], 115%; in assay [3] it was 92.5%; in assay [4], 103%; in assay [16], 108%; in assay [5] it was 118%. The growth is 114% in assay [6]; 88.6% in assay [7]; 106% in [8]; 92.3% in assay [9]; 99.8% in [17]; 94.2% in assay [11]. Moreover, the growth in assay [12] is 105%; in [13], 91.1%; in [14], 115%; in assay [15], 100%.
In the case of `COc1cccc(NC(=O)c2cccc(C3CCc4c(cc(OC)c(OC)c4OC)O3)c2)c1` (centres undefined), the growth in assay [1] was 28.4%; in [2], 54.5%; in assay [3], 81.8%; in assay [4], 56.7%; in assay [16], 71.7%; in assay [5] it was 65.6%. In addition, the growth was 81.1% in [6]; 86.6% in [7]; 55.9% in assay [8]; 20.5% in assay [9]; 41.5% in assay [17]; 79.6% in assay [10]. Moreover, the growth in assay [11] was 100%; in assay [12], 74.3%; in assay [13], 62.4%; in assay [14], 81.4%; in assay [15], 81.5%.
`N#Cc1c(N2CCOCC2)nc(=S)[nH]c1-c1ccccc1`: the growth in [1] was 73.6%; in assay [2], 81.8%; in [3], 71.7%; in assay [4], 77.3%; in assay [16], 64.4%; in assay [5] it was 29.1%. In addition, the growth in assay [6] is 66.8%; in assay [7] it was 26.8%; in assay [8] it was 80.9%; in [9], 37.3%; in assay [17], 57.7%; in [10], 82.2%. The growth was 82.1% in [11]; 56.6% in assay [12]; 86.6% in [13]; 79.1% in [14]; 77.6% in assay [15].
